The full list was thinned out, with the strongest signals kept by preference.
B1: MLTim-4 (Mus musculus), Q6U7R4 (protein)
chain: MSKGLLLLWLVTELWWLYLTPAASEDTIIGFLGQPVTLPCHYLSWSQSRNSMCWGKGSCPNSKCNAELLRTDGTRIISRKSTKYTLLGKVQFGEVSLTISNTNRGDSGVYCCRIEVPGWFNDVKKNVRLELRRAT
B2: RNase 1 (Homo sapiens) (protein)
chain: KESRAKKFQRQHMDSDSSPSSSSTYCNQMMRRRNMTQGRCKPVNTFVHEPLVDVQNVCFQEKVTCKNGQGNCYKSNSSMHITDCRLTNGSRYPNCAYRTSPKERHIIVACEGSPYVPVHFDASVEDST

Columns and labels:
Assay in all cases: glycan array binding signal (z-score within array); higher = stronger binding
Conditions in all cases: glycan notation: IUPAC condensed, linker removed
[1] = target: Fuc(a1-2)Gal(b1-3)GalNAc(b1-3)Gal(a1-4)Gal(b1-4)Glc
Procedure, shortened: (§1)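 The binding signal is a Z-score computed within each array and averaged over linkers. Arrays of the same protein sequence at different concentrations or buffers were also averaged together. Data originate from 3228 arrays in the Consortium for Functional Glycomics database, kept only where the protein sequence was available.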

[2] = target: Fuc(a1-2)Gal(b1-4)[Fuc(a1-3)]GalNAc(b1-3)Gal(b1-4)[Fuc(a1-3)]GlcNAc
Procedure, shortened: as §1

[3] = target: Fuc(a1-2)Gal(b1-4)[Fuc(a1-3)]GalNAc(b1-3)Gal(b1-4)[Fuc(a1-3)]GlcNAc(b1-3)Gal(b1-4)[Fuc(a1-3)]GalNAc
Procedure, shortened: as §1

[4] = target: Fuc(a1-2)[GalNAc(a1-3)]Gal(b1-4)[Fuc(a1-3)]GlcNAc
Procedure, shortened: as §1

[5] = target: Fuc(a1-3)[Gal(b1-4)]Glc6S
Procedure, shortened: as §1

Fuc(b1-3)GlcNAc = target: Fuc(b1-3)GlcNAc
Procedure, shortened: as §1

Gal(a1-4)Gal(b1-4)Gal = target: Gal(a1-4)Gal(b1-4)Gal
Procedure, shortened: as §1

Gal(b1-2)Gal = target: Gal(b1-2)Gal
Procedure, shortened: as §1

Gal(b1-3)Gal = target: Gal(b1-3)Gal
Procedure, shortened: as §1

[6] = target: Gal(b1-4)GalNAc(b1-3)[Fuc(a1-2)]Gal(b1-4)GlcNAc
Procedure, shortened: as §1

GlcA(b1-3)Gal = target: GlcA(b1-3)Gal
Procedure, shortened: as §1

GlcA(b1-6)Gal = target: GlcA(b1-6)Gal
Procedure, shortened: as §1

[7] = target: GlcNAc(b1-3)[GlcNAc(b1-4)][GlcNAc(b1-6)]GlcNAc
Procedure, shortened: as §1

[8] = target: Man(a1-2)Man(a1-2)Man(a1-6)[Man(a1-3)]Man
Procedure, shortened: as §1

[9] = target: Man(a1-2)Man(a1-3)[Man(a1-6)]Man(a1-6)[Man(a1-2)Man(a1-3)]Man(b1-4)GlcNAc(b1-4)GlcNAc
Procedure, shortened: as §1

Man(b1-4)GlcNAc = target: Man(b1-4)GlcNAc
Procedure, shortened: as §1

[10] = target: Neu5Ac(a2-3)Gal(b1-3)GlcNAc
Procedure, shortened: as §1

[11] = target: Neu5Ac(a2-3)Gal(b1-3)GlcNAc6S
Procedure, shortened: as §1

[12] = target: Neu5Ac(a2-3)Gal(b1-4)GlcNAc(b1-3)Gal(b1-3)GlcNAc
Procedure, shortened: as §1

[13] = target: Neu5Ac(a2-8)Neu5Ac(a2-3)[GalNAc(b1-4)]Gal(b1-4)Glc
Procedure, shortened: as §1

[14] = target: Neu5Ac(a2-8)Neu5Ac(a2-8)Neu5Ac(a2-3)[GalNAc(b1-4)]Gal(b1-4)Glc
Procedure, shortened: as §1

[15] = target: Neu5Gc(a2-3)Gal(b1-3)GlcNAc
Procedure, shortened: as §1

[16] = target: Fuc(a1-2)Gal(b1-3)[Fuc(a1-4)]GlcNAc
Procedure, shortened: as §1

Fuc(a1-2)[Gal(a1-3)]Gal = target: Fuc(a1-2)[Gal(a1-3)]Gal
Procedure, shortened: as §1

[17] = target: Fuc(a1-3)[Gal3S(b1-4)]GlcNAc
Procedure, shortened: as §1

Gal(a1-4)Gal(b1-4)GalNAc = target: Gal(a1-4)Gal(b1-4)GalNAc
Procedure, shortened: as §1

Gal(a1-4)GlcNAc = target: Gal(a1-4)GlcNAc
Procedure, shortened: as §1

[18] = target: Gal(b1-3)GalNAc(b1-3)Gal(b1-4)Glc
Procedure, shortened: as §1

[19] = target: GalNAc(b1-3)Gal(a1-4)Gal(b1-4)GlcNAc
Procedure, shortened: as §1

[20] = target: GlcNAc(b1-3)[GlcNAc(b1-6)]GlcNAc
Procedure, shortened: as §1

[21] = target: GlcNAc(b1-4)GlcNAc(b1-4)GlcNAc(b1-4)GlcNAc(b1-4)GlcNAc
Procedure, shortened: as §1

[22] = target: Man(a1-2)Man(a1-2)Man(a1-3)[Man(a1-2)Man(a1-6)[Man(a1-3)]Man(a1-6)]Man(b1-4)GlcNAc(b1-4)GlcNAc
Procedure, shortened: as §1

Man(a1-3)[Man(a1-6)]Man = target: Man(a1-3)[Man(a1-6)]Man
Procedure, shortened: as §1

Binder	glycan array binding signal (z-score) [1]	glycan array binding signal (z-score) [2]	glycan array binding signal (z-score) [3]	glycan array binding signal (z-score) [4]	glycan array binding signal (z-score) [5]	glycan array binding signal (z-score) (Fuc(b1-3)GlcNAc)	glycan array binding signal (z-score) (Gal(a1-4)Gal(b1-4)Gal)	glycan array binding signal (z-score) (Gal(b1-2)Gal)	glycan array binding signal (z-score) (Gal(b1-3)Gal)	glycan array binding signal (z-score) [6]	glycan array binding signal (z-score) (GlcA(b1-3)Gal)	glycan array binding signal (z-score) (GlcA(b1-6)Gal)	glycan array binding signal (z-score) [7]	glycan array binding signal (z-score) [8]	glycan array binding signal (z-score) [9]	glycan array binding signal (z-score) (Man(b1-4)GlcNAc)	glycan array binding signal (z-score) [10]	glycan array binding signal (z-score) [11]	glycan array binding signal (z-score) [12]	glycan array binding signal (z-score) [13]	glycan array binding signal (z-score) [14]	glycan array binding signal (z-score) [15]	glycan array binding signal (z-score) [16]	glycan array binding signal (z-score) (Fuc(a1-2)[Gal(a1-3)]Gal)	glycan array binding signal (z-score) [17]	glycan array binding signal (z-score) (Gal(a1-4)Gal(b1-4)GalNAc)	glycan array binding signal (z-score) (Gal(a1-4)GlcNAc)	glycan array binding signal (z-score) [18]	glycan array binding signal (z-score) [19]	glycan array binding signal (z-score) [20]	glycan array binding signal (z-score) [21]	glycan array binding signal (z-score) [22]	glycan array binding signal (z-score) (Man(a1-3)[Man(a1-6)]Man)
B1	-0.142	-0.799	0.195	0.41	2.31	-0.108	0.491	1.47	0.543	-0.991	6.6	2.97	-0.523	0.353	-0.137	1.06	-0.547	2.45	-0.655	-0.484	-0.741	-0.343	–	–	–	–	–	–	–	–	–	–	–
B2	1.93	–	–	–	–	–	7.93	–	–	-0.218	–	–	-0.069	–	–	–	–	-0.204	–	–	-0.187	–	-0.174	-0.14	-0.168	8.87	-0.225	0.641	0.455	-0.116	-0.028	-0.153	-0.147

— the supplement of paper PMC8728848
